Compound activity from PubChem BioAssay.
A selection: hits, their analogues and other compounds. The true share with any hit is near 1.5%.
Integrin act MD – integrin-mediated muscular dystrophy alleviation activation; alpha7betagal myoblasts, beta-gal FDG fluorescence, 48 h; Potency, µM (highest dose often 38.3 µM), without a hit: top-dose activation, hits mostly activators; hit rate 0.064% among 350,000;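 further: potency means the concentration at half of the fitted maximal effect; 100% = response of the positive control SU9516; nearly all actives have a fitted effect of over 60% in size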
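Alpha7betagal+/- myoblasts (passage 13) were plated 16-24 hr, then exposed to compounds (1:260 dilution of DMSO stock) for 48 hours at 37C. After MPER lysis, β-galactosidase reporter activity was read as FDG fluorescence (ex 480/em 540) after 30 minutes.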
IL2 activator – activates IL-2 in a cell-based reporter assay; IL-2 activation reporter assay, cell-based qHTS; stimulated with anti-CD3/CD4/CD28 beads; in transgenic mouse T cells; activation, % (series mostly up to about 46 µM); hit rate 0.065% among 360,000; AID 652025; in the data active means activation above about 50%; inconclusive means mostly about 30% to 49%; further: 0% is about no effect
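Readout: EGFP and DsRed signals by fluorescent plate cytometry. Unstimulated transgenic mouse T cells received compound 60 min before antibody-bead stimulation, then incubated 18 h at 37 degrees C.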
Nrf2 ARE act – activates Nrf2 signaling; AREc32 ARE-luciferase reporter (MCF7-derived line), luminescence, 24 h; Potency, µM (titrated, usually from 46.1 µM), inactives show at the top dose activation, actives largely listed as activators; hit rate 0.31% among 410,000; further: potency means the concentration at half of the fitted maximal effect; % of control where 0% means no effect; nearly all actives have a fitted effect of over 65% in size
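AREc32_Fluc, 1000 cells/well, OPTI-MEM + 5% FBS, o/n 37 deg C 5% CO2; 23 nL cpd by pin tool, 24 hr; Steady-Glo 30 min RT, luminescence.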
ALOX12 inh – blocks human arachidonate 12S-lipoxygenase | P18054 | purified 12hLO, xylenol orange hydroperoxide absorbance | Potency, µM (doses to about 108 µM), for inactives: at the top dose activity change, negative = inhibition, most hits filed as inhibitors | hit rate 1.1% among 580,000 | AID 1671190; further: potency means the concentration at half of the fitted maximal effect; on the % scale 0 is the no-effect control and ±100 the full control effect
Target sequence (P18054 whole entry, looked up): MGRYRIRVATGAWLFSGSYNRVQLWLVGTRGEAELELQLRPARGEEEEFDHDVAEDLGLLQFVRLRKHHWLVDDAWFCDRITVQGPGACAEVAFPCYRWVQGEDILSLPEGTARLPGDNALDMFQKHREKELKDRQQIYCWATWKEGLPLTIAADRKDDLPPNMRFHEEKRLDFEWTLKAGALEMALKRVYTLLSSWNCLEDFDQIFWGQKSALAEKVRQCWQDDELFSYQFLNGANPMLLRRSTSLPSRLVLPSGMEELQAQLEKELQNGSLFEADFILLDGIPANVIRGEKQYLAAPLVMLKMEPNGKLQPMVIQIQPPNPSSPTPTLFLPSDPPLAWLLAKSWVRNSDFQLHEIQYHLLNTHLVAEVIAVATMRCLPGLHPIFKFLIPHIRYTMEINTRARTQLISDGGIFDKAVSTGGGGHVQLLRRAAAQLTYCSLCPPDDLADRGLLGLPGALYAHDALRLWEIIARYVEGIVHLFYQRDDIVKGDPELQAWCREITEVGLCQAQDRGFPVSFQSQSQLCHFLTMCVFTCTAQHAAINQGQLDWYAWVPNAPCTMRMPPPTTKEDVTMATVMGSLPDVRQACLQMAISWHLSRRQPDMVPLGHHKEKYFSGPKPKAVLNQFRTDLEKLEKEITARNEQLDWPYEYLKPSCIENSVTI
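Purified human 12hLO at 150 nM in 25 mM Hepes, 0.01% Triton X-100, pH 7.0, preincubated 15 min at room temperature with compound. Reaction started with 40 uM arachidonic acid, 30 min at room temperature. Hydroperoxide measured by Fe-xylenol orange, 573/405 nm absorbance ratio.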
uPA surface inh – inhibitors of cell surface uPA generation; cell surface uPA generation assay, qHTS; Potency, µM (titrated, usually from 38.3 µM), for inactives: at the highest dose activity change, negative = inhibition, actives largely listed as inhibitors; hit rate 0.31% among 330,000; AID 540303; active means well fitted inhibition curve with a large enough effect; inconclusive means small, poorly fitted or top-dose-only effect; inactive means no such curve, though single readings can be large or run the other way; tested in mouse RAW 264.7 cells; further: potency means the concentration at half of the fitted maximal effect; on the % scale 0 is the no-effect control and ±100 the full control effect; nearly all actives have a fitted effect of over 55% in size
The depositor's hits bear a star; u = inconclusive; x = no result given; ! = a repeat was not active; [ ] = another dose, or the depositor's remark. Unless noted, the call rests on the fitted dose curve; in most records, active means well fitted curve in the direction sought with a large enough effect; inconclusive means small, poorly fitted or top-dose-only effect, or another doubt; inactive means no such curve, though single readings can be large; an effect the other way counts as inactive or inconclusive.

SMILES	Integrin act MD	IL2 activator	Nrf2 ARE act	ALOX12 inh	uPA surface inh
Cc1ccc(-c2cnc(CCC(=O)N(CCC#N)CCC#N)o2)cc1	x	x	x	15%	x
C/C(=N/Nc1ccc(S(N)(=O)=O)cc1[N+](=O)[O-])c1ccccc1	x	x	x	-21%	x
Cc1cc(C(=O)N2CCC3(CCCN(CC4CCC4)C3=O)C2)nc(C)n1 (configuration not stated)	x	x	x	13%	x
CC(C)c1ccc(/C=N/NC(=O)c2ccccc2Cl)cc1	-41%	0	3%	-2%	3.2µM*
COc1cc(C2C(C(=O)c3cc4ccccc4o3)=C(O)C(=O)N2c2cc(C)on2)cc(OC)c1OC (configuration not stated)	7%	-3	3%	10µM*	-6%
COc1ccc(Cc2c(-c3ccc(F)cc3)nc3c4ccccc4ccn23)c(C)c1	x	0	u	-5%	x
CC(C)(C)N/C=C(\C#N)S(=O)(=O)c1ccc(Br)cc1	11µM*	-4	0%	-11%	-3%
Cc1cccc(C(=O)NC(=S)NNC(=O)Cc2ccccc2)c1	-39%	4	0%	45µM*	1%
CCCCN(Cc1ccccc1)c1ccc(NS(=O)(=O)c2ccc(F)cc2)cc1C(=O)O	x	x	x	4µM*	x
CCOc1cccc2sc(=NC(=O)c3ccco3)n(CC(=O)OC)c12	3%	-3	15%	-11%	-1%
CN1Cc2cccn2CC1CNC(=O)C1(S(=O)(=O)c2ccc(Cl)cc2)CC1 (configuration not stated)	x	x	x	195%	x
CCCN1C(=O)CCc2cc(NC(=O)c3ccc(C)s3)ccc21	x	x	x	54%	x
CCOC(=O)c1sc(NC(=O)C(C)(C)C)cc1C	-8%	-2	4%	-2%[57.4 µM]	11µM*
O=c1[nH]c(C2CCN(Cc3cccc(-c4cccs4)c3)CC2)nc2ccc(F)cc12	x	x	x	20%	x
CCOC1CCCc2oc(-c3ccc(OC)cc3)c(C(=O)NCCCCO)c21 (configuration not stated)	x	1	1%	13µM*	x
COc1ccccc1CNS(=O)(=O)c1ccc(Cl)s1	6.3µM*	0	0%	-4%	-5%
O=C1N/C(=N/Nc2ccccc2)S/C1=C\c1ccccc1	25%	-3	20%	5.6µM*	2%
C[N+]1(CC[N+]2(C)CCCCC2)CCCCC1	x	x	x	4µM*	x
CCNc1cc(N2CCC(CCC(=O)NC3CCCC3)CC2)ncn1	x	x	x	4%	x
COc1ccc(CC(=O)N2CC[C@H]3CC(=O)N(Cc4ccccc4)CC[C@H]3C2)cc1	x	x	x	15%[176 µM]	x
CC(C)c1ccc(C2C(C#N)=C(SCC(N)=O)NC3=C2C(=O)CCC3)cc1 (configuration not stated)	x	x	x	45µM*	x
CCCCC(CC)CNC(=S)NCc1ccc(C)cc1 (configuration not stated)	x	x	x	32µM*	x
COC(=O)[C@]1(Sc2ccc(C)cc2)CC(=O)N[C@@H]1c1ccco1	x	1	-1%	u	x
CCc1nc(N)c(C#N)c(-c2ccco2)c1C	-6%	1	2.5µM*	4%	-7%
COc1ccc(CCNC(=S)NC(=O)c2ccccc2)cc1OC	-27%	1	0%	u	x
SMILES	Integrin act MD	IL2 activator	Nrf2 ARE act	ALOX12 inh	uPA surface inh
Cc1ccc(-c2cc(-c3ccccc3)no2)c(O)c1	14%	-3	19%	-19%	-10%
CC(C)Nc1nc(NC(N)=S)nc(NC(C)(C)C)n1	12%	3	2%	45µM*	-2%
O=C(C1=C(O)C(=O)N(CC2CCCO2)C1c1ccccc1Cl)c1ccco1 (configuration not stated)	u	-1	0%	32µM*	6%
Cc1nc(NS(=O)(=O)c2ccccc2)sc1NC(=O)Nc1ccc(Cl)cc1	-55%	-2	0%	40µM*	-22%
Cc1cccc(-n2c(=S)[nH]c3sc4c(c3c2=O)CCc2ccccc2-4)c1	6%	-1	3%	16µM*	0%
COc1ccccc1NC(=S)N/N=C1\CC(C)(C)Oc2ccc(O)cc21	-2%	1	1%	u	11%
N[n+]1cccc2ccccc21	x	x	x	18µM*	x
COCC(C)NC(=O)CSc1nc(-c2ccc(OC)c(OC)c2)cc(C(F)(F)F)n1 (configuration not stated)	x	x	x	57%	x
CC(=O)c1ccc(NC(=O)CN2CCN(CC(=O)Nc3ccc(C(C)=O)cc3)CC2)cc1	15%	0	0%	-4%	-1%
COc1ccc(CN2C[C@H](O)C[C@H]2c2nc(-c3cccc([N+](=O)[O-])c3)no2)c(OC)c1OC	x	x	x	21%	x
Cc1ccc(S(=O)(=O)NC(=O)NN2CC3CCCC3C2)cc1 (configuration not stated)	-22%	-1	0%	3.1µM*!	0%
C[C@@](N)(C(=O)O)c1ccc(P(=O)(O)O)cc1	x	x	x	13µM*	x
O=C(NN1C(=O)/C(=C/C=C/c2ccco2)SC1=S)c1ccccc1O	-23%	0	u	13µM*	3%
CC(=O)Nc1ccc(NC(=O)CSc2nc(C3CC3)n(-c3ccccc3)n2)cc1	x	x	x	12%	x
CCNC(=O)N1CCC(Cc2ccc(C(=O)Nc3cccc(F)c3)cc2)CC1	x	x	x	17%	x
CCCc1nnc(NC(=O)C2CC(=O)N(c3n[nH]c4ccccc34)C2)s1 (configuration not stated)	x	x	x	-17%	x
CCN(CC(=O)NCc1cccs1)C(=O)CCC(=O)c1ccc(F)cc1	-2%	-1	0%	-23%	-2%
O=C(Sc1nnc(-c2ccccc2)o1)N1c2ccccc2Sc2ccccc21	-17%	1	-1%	10µM*	u
COCCNc1nc(-c2ccc(N3CCCC3=O)cc2)cs1	x	x	x	11µM*	x
Cc1ccc(-c2nnc(NC(=O)c3ccco3)o2)c(C)c1	-17%	2	8%	u	-7%
Cc1ccc(C(=O)c2sc(Nc3cc(C)cc(C)c3)nc2N)cc1	x	x	x	-15%	x
O=C(c1cc(F)ccc1F)N1CC2CC(C1)[C@H]1CCCC(=O)N1C2 (some centres not stated)	x	x	x	33%	x
CC(OC(=O)c1n[nH]c(=O)c2ccccc12)C(=O)Nc1c(F)cccc1F (configuration not stated)	x	x	x	2%	x
COCCCNC(=O)/C(C#N)=C/c1c(C)[nH]c2ccccc12	x	x	x	40µM*	x
